What all share (experiment): PBM binding z-score (relative to random genomic background probes); higher = stronger binding; sequences stand for … in GC…GCGATTGACAGCGTAGAATGAAGG
Assay [1] concerns PPARg:RXRa DBDmut IVT, anti-RXR (DBD mutation: RXRa K156A/R161A, NR concentration 270 nM, RXRa partner concentration 90 nM). In a few lines:
(§1)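 Ligand-free nuclear receptor dimers were applied to custom Agilent 4×180K protein-binding microarrays whose double-stranded probes carried direct-repeat seeds, single-nucleotide variants, half-site ablations and random human genomic background sequences in 34-nt variable regions. Incubation lasted 1 h. Binding z-scores were computed against the random background probes from regression-normalized fluorescence.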

Assay [2] relates to PPARg:RXRa IVT, anti-PPARg (NR concentration 270 nM, RXRa partner concentration 90 nM). The method, boiled down:
as §1

Assay [3] relates to PPARg DBDmut:RXRa IVT, anti-PPARg (DBD mutation: PPARg1 K132A/R137A, NR concentration 270 nM, RXRa partner concentration 90 nM). In a few lines:
as §1

The subject of assay [4] is PPARg DBDmut IVT, anti-PPARg (DBD mutation: PPARg1 K132A/R137A, NR concentration 270 nM). The method, boiled down:
as §1

The subject of assay [5] is PPARg homodimer (NR concentration 180 nM). In a few lines:
as §1

The test system of assay [6] is PXR:RXRa (NR concentration 270 nM, RXRa partner concentration 90 nM). The method, boiled down: as §1
The test system of assay [7] is PXR homodimer (NR concentration 270 nM). In a few lines:
as §1

Assay [8] has as its system RARa:RXR (NR concentration 270 nM, RXRa partner concentration 90 nM). The method, boiled down: as §1
The test system of assay [9] is RARa homodimer (NR concentration 270 nM). The method, boiled down:
as §1

The subject of assay [10] is RARb:RXRa (NR concentration 270 nM, RXRa partner concentration 90 nM). The method, boiled down: as §1
Assay [11] relates to RARb homodimer (NR concentration 270 nM). The method, boiled down:
as §1

For assay [12], the system named is RARg:RXRa (NR concentration 270 nM, RXRa partner concentration 90 nM). In a few lines:
as §1

In assay [13] the test system is RARg homodimer (NR concentration 270 nM). The method, boiled down:
as §1

Assay [14] deals with RXRa DBDmut IVT, anti-RXR (DBD mutation: RXRa K156A/R161A, NR concentration 90 nM). In a few lines: as §1
In assay [15] the test system is RXRa homodimer (NR concentration 180 nM). The method, boiled down:
as §1

Assay [16] deals with THRa:RXRa (NR concentration 90 nM, RXRa partner concentration 90 nM). In a few lines:
as §1

The subject of assay [17] is THRa homodimer (NR concentration 90 nM). In a few lines:
as §1

The subject of assay [18] is VDR homodimer (NR concentration 270 nM). The method, boiled down:
as §1

In the supplement of paper PMC6555819 one finds PBM binding z-score data, which are given here for eight sequences.

For CCTTACGGGTCACTGCCAGGTTATAGCATTTGGA, the PBM binding z-score is 3.11 in assay [1]; 3.87 in assay [2]; 0.0612 in assay [3]; -0.48 in assay [4]; 2.07 in assay [5]; 3.53 in [6]. Also, the PBM binding z-score in [7] was 0.376; in assay [8], 3.87; in assay [9], 0.61; in assay [10] it was 3.8; in [11], 3.13; in assay [12] it was 5.43. The PBM binding z-score came to 4.16 in assay [13]; 1.46 in [14]; 4.62 in [15]; 3.4 in assay [16]; 0.811 in assay [17]; 1.47 in assay [18].

As for TCTATAAGTTGAAGGGCAACCGACGAGTCCGTTT, the PBM binding z-score was 2.03 in assay [1]; 0.839 in [2]; 0.713 in [3]; 0.947 in assay [4]; 0.68 in [5]; 0.812 in assay [6]. The PBM binding z-score in assay [7] amounted to 0.652; in assay [8] it was 0.558; in assay [9] it was 0.192; in assay [10] it was 1.93; in assay [11] it was 1.49; in assay [12] it was 0.829. The PBM binding z-score in assay [13] was determined as 1.07; in [14], 1.59; in assay [15], 1.01; in assay [16], 0.466; in assay [17], 0.137; in assay [18], 1.57.

Regarding CCGAGTAGGTTATGGGGCGTTCAGGCAACGGTGA, the PBM binding z-score in assay [1] is 2.68; in assay [2] it was 2.65; in assay [3], -0.225; in assay [4], -0.53; in assay [5] it was 0.696; in assay [6] it was -0.0536. In addition, the PBM binding z-score is -0.251 in assay [7]; 0.233 in assay [8]; -0.0281 in assay [9]; 0.904 in assay [10]; 0.761 in [11]; 0.491 in assay [12]. Besides, the PBM binding z-score is 0.0403 in assay [13]; -0.298 in assay [14]; 0.251 in assay [15]; 0.608 in assay [16]; 0.402 in [17]; 0.062 in [18].

Take TCTGTTAGTTGAAGGGCAACCGACGAGTCCGTTT: the PBM binding z-score in assay [1] worked out at 1.61; in assay [2], 1.1; in assay [3], 0.429; in [4], 0.734; in [5] it was 1.19; in assay [6], 0.704. For the same sequence, the PBM binding z-score in assay [7] turned out to be 1.02; in assay [8], 0.521; in assay [9], 0.738; in assay [10] it was 1.65; in assay [11] it was 1.22; in assay [12], 0.835. Moreover, the PBM binding z-score is 0.708 in assay [13]; 1.1 in assay [14]; 0.588 in assay [15]; 0.412 in [16]; 0.0955 in assay [17]; 1.67 in assay [18].

With AGTCAAAGTTCCGGACGAGGTAACGTAAAGCACG, the PBM binding z-score in [1] was -0.341; in assay [2], 0.284; in assay [3], 0.0206; in [4] it was -0.236; in assay [5], -0.335; in [6], -0.34. Also, the PBM binding z-score was -0.452 in assay [7]; 0.0687 in [8]; -0.122 in assay [9]; 0.265 in assay [10]; 0.173 in assay [11]; 0.181 in assay [12]. Further, the PBM binding z-score in assay [13] was 0.277; in assay [14], -0.303; in assay [15], 0.201; in assay [16], 1.62; in assay [17], 0.886; in assay [18], -0.0573.

Consider ATCTCTAGGTAACAAGTCCAGTGAAAGAGAGGAC, for which the PBM binding z-score in assay [1] stood at 3.01; in assay [2], 2.6; in assay [3], 0.767; in assay [4], 1.29; in [5] it was 0.367; in assay [6], 0.433. Further, the PBM binding z-score in assay [7] worked out at 0.215; in assay [8] it was 0.195; in assay [9], 0.924; in assay [10], 0.473; in assay [11], 0.709; in assay [12] it was 0.499. Also, the PBM binding z-score in assay [13] turned out to be 0.722; in [14] it was 0.0341; in [15] it was 0.552; in assay [16] it was 0.997; in assay [17], 0.64; in assay [18], 0.635.

Consider GTAACGAGGGCATTCGAGTTGATAGCATGGCGAT, for which the PBM binding z-score in assay [1] is 3.16; in [2] it was 2.66; in assay [3], 0.308; in assay [4], -0.0825; in [5] it was -0.229; in assay [6], 3.76. Further, the PBM binding z-score is 2.23 in assay [7]; 0.683 in assay [8]; -0.277 in [9]; 1.89 in [10]; 0.944 in assay [11]; 1.34 in assay [12]. Also, the PBM binding z-score in assay [13] is 1.45; in assay [14] it was 2.91; in assay [15] it was 0.914; in assay [16], 3.18; in assay [17], -0.244; in assay [18], 3.97.

In the case of CGAACTTGGTCAAGGACAGTGAATCTCCGCACGC, the PBM binding z-score was 1.01 in assay [1]; 0.689 in assay [2]; -0.557 in assay [3]; -0.422 in assay [4]; -0.784 in assay [5]; -0.25 in assay [6]. Further, the PBM binding z-score in assay [7] was -0.515; in assay [8], -0.377; in [9], -0.435; in assay [10], 1.34; in [11], 0.692; in assay [12], 0.479. Besides, the PBM binding z-score in assay [13] is 1.1; in assay [14], 0.243; in assay [15], 0.275; in assay [16], 1.89; in assay [17], 1.37; in assay [18], -0.254.
